Over roughly 33,000 sequences, “E-score (-0.5 to 0.5)” has its median near -0.0034; the highest 2% begin near 0.25. For the sample, the highest values were picked, then their nearest neighbours and some sequences at random.
Biological target: T1, Yap3 (UniProt P38749)
T1 sequence: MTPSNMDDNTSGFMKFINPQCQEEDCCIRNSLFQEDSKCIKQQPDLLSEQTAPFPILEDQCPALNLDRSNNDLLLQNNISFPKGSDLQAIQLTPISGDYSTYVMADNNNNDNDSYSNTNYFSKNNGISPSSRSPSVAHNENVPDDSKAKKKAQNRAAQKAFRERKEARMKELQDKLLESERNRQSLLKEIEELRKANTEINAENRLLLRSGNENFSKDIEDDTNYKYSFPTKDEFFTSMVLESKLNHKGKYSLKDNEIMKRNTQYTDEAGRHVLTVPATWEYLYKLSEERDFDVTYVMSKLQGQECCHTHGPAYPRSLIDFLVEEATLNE
Assay: PBM E-score (8-mer binding enrichment) (E-score (-0.5 to 0.5)); higher = stronger / more preferred TF binding
Conditions: protein concentration: 100 nM; construct: GST-full length
Summary of the method: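 Universal all-10-mer Agilent arrays, double-stranded by primer extension on fresh or once-stripped slides, were probed with about 100-200 nM GST-tagged yeast transcription factors made by PURExpress. Fluorescent anti-GST detected bound protein, and masliner normalised the scans. E-scores from the Universal PBM Analysis Suite were given to each ungapped eight-base word pooled with its reverse complement.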

Sequence	PBM E-score
ATTTAGTG	0.204
CTATTATA	0.145
CTGGTATA	-0.0636
ATGATCGA	0.0147
AGTAATTA	0.307
AATAGAAG	0.0527
CGATCGGC	0.00629
TCGTCGAA	0.0355
AGTTCTAA	-0.0287
ATTTATAC	0.302
CGGCATTA	0.21
AGACGCCG	-0.0447
CCTGTAAA	-0.0789
GAAATATA	0.248
AACAGACG	-0.0301
AAATCCAG	0.249
GTGCGAGA	0.0126
GCAAACAC	-0.0377
ACAACCAC	0.0359
GACGTAAA	0.0343
CAATATTG	0.213
TACTAATA	0.267
ATTAAAAG	0.0983
ACAGCCAT	-0.0294
AATACGTA	0.296

Sequence	PBM E-score
ACAGATCC	0.145
ATTATCGA	0.132
GCCAATCA	-0.169
AAGAACGA	0.142
CATAAAGG	0.00277
TCAGTAGA	0.0364
CATTGTAA	0.172
AGTAATCC	0.102
ATTCATTA	0.174
CCAGTGGC	-0.168
GTAATTGA	0.115
AGCAAAGC	0.0118
ACGGCAAT	0.285
CCAATATA	0.0353
CATCGCGA	0.112
AGTAAGTA	0.221
TATGGCCA	0.0682
CAGGAAGC	0.00172
ACGTAATA	0.44
GATTACCA	0.153
GCAGCAAA	-0.0366
ATTATAAG	0.0886
ATTTATAG	0.206
GCCCAGCA	-0.301
TCATGGGA	0.00531

Sequence	PBM E-score
CCGCTCGC	-0.178
GGAGTAAC	-0.103
ATATACTC	0.126
AATACACC	0.272
GACGCTGC	-0.0366
AGAGACGC	0.0051
ACGAATAT	0.212
TATCTCAA	0.256
CCACCAAC	0.0331
ATCTTTCA	0.207
ATAAGGTG	-0.00609
CTAAAGAA	0.0205
AGAATACG	0.0873
GCTTCCCC	-0.346
CCTAATAC	0.122
AGGACACA	0.0983
GTAATTAC	0.306
GATTTGGA	-0.0207
AAACGGGA	0.12
ACAAATAT	0.274
CTCAGTTA	-0.0635
AGGATTGA	0.129
ACATGTAG	0.302
GCCAGTCC	-0.343
CGTAATCC	0.285

Sequence	PBM E-score
GTCGACCA	-0.0665
CATTTGAC	0.0765
CAACCGCG	0.323
AACAACAC	0.303
GTATGAGA	0.158
GTTTAAAA	0.0984
GATTACAA	0.154
TATTTCCA	0.00077
AGAAATGA	0.0784
AAGTATGA	0.0367
AAAAATAT	0.342
CTTTAATA	0.285
CCACCCAA	-0.0309
CCTGACAG	-0.0186
GCTGCTCC	-0.307
GCTCCTAA	-0.265
CGTATAAA	0.156
AGAGAAAT	0.142
CATATCAA	0.275
TATTTCGA	0.293
AAAATTGC	0.0358
ACATGTAT	0.262
ACTTAGGG	-0.112
AATCCTGC	0.0275
AAATATGC	0.00442

Sequence	PBM E-score
CAAAGTCA	0.0697
GCAAATCC	0.156
CCAACCGG	-0.193
AAGAACAC	0.147
GGGATTAC	0.00382
AGACATAA	0.136
AATGCTCT	-0.0877
GAAGAGCA	-0.258
CATTACTC	0.221
AGTCATGG	0.0946
GATACAAA	0.162
ATTAAATA	0.268
GTGCCCAA	-0.0496
ATCGGGCG	-0.21
AGTGCATC	-0.0272
GAAAAACC	0.136
CTTACTTA	0.113
ATGCATTA	0.333
AATCATGG	0.127
ATGACTAC	0.0437
TAATAGTA	0.142
ACGCTTAT	-0.04
GATATACA	0.187
AAAATACG	0.234
GTGTATTA	0.338

Sequence	PBM E-score
AATTTACT	0.271
GAACATAA	0.134
AAATATTA	0.349
ATTCGTTA	0.25
AATAGATA	0.267
CGAGTACG	-0.147
AGTTGTGC	0.0195
GTTCACGA	0.0641
AAGTATAA	0.249
AGCTCTAT	0.0447
ATGGTAAT	0.128
TAAATAAA	0.282
CCATGTAG	-0.014
ACCCTATA	-0.084
AATTTAAG	0.106
AATTAGGG	-0.107
GAACGGAA	0.0365
CCTCTGGA	-0.136
ATTTTATG	0.21
TATTTCAA	0.235
CGACGTAA	0.19
AATTTACA	0.155
CCCAACGA	-0.0115
CCGCATCA	-0.0944
ATTGTTAC	0.288

Sequence	PBM E-score
ACAATATA	0.302
GCTACTAC	0.255
CTATGGGC	-0.0642
ACTTTATC	0.169
ATAAATAT	0.267
CGTCCCTA	-0.206
CGTCCAAC	0.0756
GTCGCACA	-0.0581
AGCAAGAT	0.14
CTTTGTTC	0.0752
CGAAGGTA	0.00763
ACCTCCTC	-0.145
GATATGCC	-0.0864
AATGATAG	0.172
TATGCAGA	0.0525
ATAATACA	0.357
ACCTAAAA	0.0796
GATTAAGA	0.193
AACTTTTC	0.0947
ATTTGTAG	0.117
ACAATAAA	0.106
ATTATCGC	0.304
ATGTGGAC	-0.0215
AATAGCTA	0.0193
TCATTAAA	0.258

Sequence	PBM E-score
CAGCCTAA	-0.12
ATTGGTAA	0.304
AAATATTG	0.269
CATGACCC	-0.0127
AAACTAAC	0.232
CAGAACTG	0.157
AATCAATT	0.256
CACATTAG	-0.0914
AGTGCGCG	-0.0557
GCGGAAAA	0.245
GTACATAA	0.135
ACTAAATA	0.29
ACATACCC	0.0479
ACTAACAC	0.125
TGTTGGAA	0.122
GACTGTCC	-0.203
ACGCGAGT	0.087
CTGCGATC	-0.0633
GGGAAAAC	0.0844
CGTAGATC	0.0115
GGAAAAAC	0.3
CCAGTTAA	0.143
CGACTACA	0.0886
AATGGTCA	0.26
ACTCTACC	0.0336

Sequence	PBM E-score
GAGTCATC	-0.00184
TCTGCTAA	0.0116
GCGGCTCA	0.0715
ATGACAAA	0.307
AGCCCACA	-0.117
AATTACGG	0.235
AATATATA	0.229
CAGTCTAC	-0.192
CTGAGTAA	0.246
ACGGAGGG	-0.139
GAACCCGA	-0.121
TCGCAAGA	-0.0427
ATGTGATA	0.255
TAAAGATA	0.254
ACTACTAA	0.0558
AGAATCGA	0.0567
AGCAAACT	0.158
ATCTCTCA	0.15
ACCATATC	0.0587
